About 83,000 compounds went through this panel and 20% of them were active in at least one assay; those are over-represented in the sample as a whole.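 Single-dose data. Exposure time 48 hours. Values below 10 considered active.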 The source made the active and inactive calls.
Experiments:
Test in all cases: NCI-60 one-dose screen, 48 h (100 = growth as untreated, 0 = no growth, -100 = all killed)
Details in all cases: 10 µM unless noted
SK-MEL-2 melanoma = tested on: SK-MEL-2 melanoma
EKVX NSCLC = tested on: EKVX NSCLC
SN12C renal = tested on: SN12C renal
UO-31 renal = tested on: UO-31 renal
TK-10 renal = tested on: TK-10 renal
ACHN renal = tested on: ACHN renal
CAKI-1 renal = tested on: CAKI-1 renal
CCRF-CEM leukemia = tested on: CCRF-CEM leukemia
MOLT-4 leukemia = tested on: MOLT-4 leukemia
SR leukemia = tested on: SR leukemia
RPMI-8226 leukemia = tested on: RPMI-8226 leukemia
OVCAR-8 ovarian = tested on: OVCAR-8 ovarian
OVCAR-5 ovarian = tested on: OVCAR-5 ovarian
OVCAR-4 ovarian = tested on: OVCAR-4 ovarian
SK-OV-3 ovarian = tested on: SK-OV-3 ovarian
IGROV1 ovarian = tested on: IGROV1 ovarian
OVCAR-3 ovarian = tested on: OVCAR-3 ovarian
HS 578T breast = tested on: HS 578T breast
NCI/ADR-RES ovarian = tested on: NCI/ADR-RES ovarian
A498 renal = tested on: A498 renal

Measured: growth

C=C(C)[C@@H]1CC[C@]2(COCCCNCCCN)CC[C@]3(C)[C@H](CC[C@@H]4[C@@]5(C)CC[C@H](OCCCN)C(C)(C)[C@@H]5CC[C@]43C)[C@@H]12
inactive: SK-MEL-2 melanoma 92.6% | EKVX NSCLC 47.6% | UO-31 renal 38.9% | CAKI-1 renal 51.9% | SK-OV-3 ovarian 102% | OVCAR-3 ovarian 47.8% | HS 578T breast 87.4%
active: SN12C renal -83.1% | TK-10 renal -10.4% | ACHN renal -72.4% | CCRF-CEM leukemia -37.8% | MOLT-4 leukemia -15.6% | SR leukemia -49.2% | RPMI-8226 leukemia -51.7% | OVCAR-8 ovarian -66.3% | OVCAR-5 ovarian -49% | OVCAR-4 ovarian -79.4% | IGROV1 ovarian -81.1% | NCI/ADR-RES ovarian -80.2%

C=C(C)[C@@H]1CC[C@]2(C(=O)NC(C)=O)CC[C@]3(C)[C@H](CC[C@@H]4[C@@]5(C)CCCNC(C)(C)[C@@H]5CC[C@]43C)[C@@H]12
active: SK-MEL-2 melanoma -34.6% | ACHN renal -30.1% | CCRF-CEM leukemia 1.24% | MOLT-4 leukemia -13.1% | SR leukemia -24.5% | RPMI-8226 leukemia -30.3% | OVCAR-3 ovarian -34.3%
inactive: EKVX NSCLC 68.8% | SN12C renal 22.2% | UO-31 renal 49.7% | TK-10 renal 10.6% | CAKI-1 renal 71.8% | OVCAR-8 ovarian 17.5% | OVCAR-5 ovarian 67.9% | OVCAR-4 ovarian 33.9% | SK-OV-3 ovarian 68.6% | IGROV1 ovarian 20.4% | HS 578T breast 52.3% | NCI/ADR-RES ovarian 29.4%

Cc1nc2sc(C(=O)Nc3ccccc3)c(N)c2cc1C(O)c1ccccc1 (stereo unspecified)
active: CCRF-CEM leukemia 6.36% | SR leukemia -5.59% | RPMI-8226 leukemia 5.65% | OVCAR-3 ovarian 5.62% | HS 578T breast 8.01%
inactive: SK-MEL-2 melanoma 54.8% | EKVX NSCLC 51.5% | SN12C renal 25.4% | UO-31 renal 45.7% | TK-10 renal 59.3% | ACHN renal 34.4% | CAKI-1 renal 24.8% | MOLT-4 leukemia 15.1% | OVCAR-8 ovarian 19.2% | OVCAR-5 ovarian 33.2% | OVCAR-4 ovarian 46.9% | SK-OV-3 ovarian 27.3% | IGROV1 ovarian 27.7% | NCI/ADR-RES ovarian 15%

NCCCCCNc1noc(Cc2c[nH]c3cc(Br)ccc23)n1
inactive: EKVX NSCLC 33% | SN12C renal 42.7% | UO-31 renal 41.8% | TK-10 renal 38.6% | ACHN renal 52.2% | CAKI-1 renal 35.3% | MOLT-4 leukemia 29.3% | SR leukemia 10.5% | OVCAR-8 ovarian 28.4% | OVCAR-5 ovarian 58.1% | OVCAR-4 ovarian 46.8% | IGROV1 ovarian 34.5% | HS 578T breast 19.8%
active: SK-MEL-2 melanoma 4.12% | CCRF-CEM leukemia 2.39% | RPMI-8226 leukemia 4.37% | SK-OV-3 ovarian -1.93% | OVCAR-3 ovarian -50.2% | NCI/ADR-RES ovarian -13.6%

N#C/C(Sc1nc2sc3c(c2c(=O)n1Cc1ccccc1)CCCC3)=C1/SC=C(c2ccc(Cl)cc2)N1c1ccccc1
inactive: SK-MEL-2 melanoma 106% | EKVX NSCLC 106% | SN12C renal 98% | UO-31 renal 63.7% | TK-10 renal 107% | ACHN renal 92.7% | CAKI-1 renal 91.4% | MOLT-4 leukemia 92.3% | SR leukemia 25.4% | OVCAR-8 ovarian 61.6% | OVCAR-5 ovarian 83.7% | OVCAR-4 ovarian 93.5% | SK-OV-3 ovarian 88.6% | IGROV1 ovarian 38.2% | OVCAR-3 ovarian 112% | HS 578T breast 75.2% | NCI/ADR-RES ovarian 83.5%
active: CCRF-CEM leukemia 0.897%

Cc1cc2nc(C(Cl)Cl)nc(-c3ccccc3)n2n1
inactive: SK-MEL-2 melanoma 110% | EKVX NSCLC 61% | SN12C renal 85.6% | UO-31 renal 75.1% | TK-10 renal 59.2% | ACHN renal 11.6% | CAKI-1 renal 35% | CCRF-CEM leukemia 79.1% | MOLT-4 leukemia 53.1% | SR leukemia 20.6% | RPMI-8226 leukemia 63% | OVCAR-8 ovarian 49.6% | OVCAR-5 ovarian 78.8% | OVCAR-4 ovarian 33.2% | IGROV1 ovarian 71.4% | OVCAR-3 ovarian 36.9% | HS 578T breast 52.6% | NCI/ADR-RES ovarian 48.6%

O=C(N/N=C/c1ccccc1Cl)c1ccccc1Nc1ccnc(C(F)(F)F)c1
active: SK-MEL-2 melanoma -24% | SN12C renal 9.09% | UO-31 renal 1.62% | ACHN renal 1.95% | CAKI-1 renal 1.49% | SR leukemia -3.24% | RPMI-8226 leukemia -34.9% | OVCAR-8 ovarian 7.58% | OVCAR-5 ovarian 6.58% | OVCAR-4 ovarian -1.98% | SK-OV-3 ovarian -8.48% | IGROV1 ovarian 9.79% | OVCAR-3 ovarian 3.44% | NCI/ADR-RES ovarian 4.04%
inactive: EKVX NSCLC 11.7% | TK-10 renal 16.1% | CCRF-CEM leukemia 11.2% | HS 578T breast 19.3%

CCCCC/C=C/CCC(=O)N[C@H]1[C@H](Oc2c3cc4cc2Oc2ccc(cc2Cl)[C@@H](O[C@@H]2O[C@H](CO)[C@@H](O)[C@H](O)[C@H]2NC(C)=O)[C@@H]2NC(=O)[C@H](NC(=O)[C@@H]4NC(=O)[C@H]4NC(=O)[C@@H](Cc5ccc(c(Cl)c5)O3)NC(=O)[C@@H](N)c3ccc(O)c(c3)Oc3cc(O)cc4c3)c3ccc(O)c(c3)-c3c(O[C@H]4O[C@H](CO)[C@@H](O)[C@H](O)[C@@H]4O)cc(O)cc3[C@H](C(=O)O)NC2=O)O[C@H](CO)[C@H](O)[C@@H]1O
inactive: SK-MEL-2 melanoma 112% | EKVX NSCLC 96.4% | SN12C renal 94.7% | UO-31 renal 82% | TK-10 renal 112% | ACHN renal 103% | CAKI-1 renal 84.1% | CCRF-CEM leukemia 113% | MOLT-4 leukemia 101% | SR leukemia 95.5% | RPMI-8226 leukemia 120% | OVCAR-8 ovarian 101% | OVCAR-5 ovarian 114% | OVCAR-4 ovarian 110% | SK-OV-3 ovarian 111% | IGROV1 ovarian 101% | OVCAR-3 ovarian 104% | HS 578T breast 50.1% | NCI/ADR-RES ovarian 96.5%

FC(F)(F)c1cc(N2CCCCC2)nc(NCCCNc2ccnc3cc(Cl)ccc23)n1
inactive: SK-MEL-2 melanoma 64.9% | EKVX NSCLC 48.3% | SN12C renal 69.1% | UO-31 renal 46.8% | TK-10 renal 63.6% | ACHN renal 65.8% | CAKI-1 renal 60.7% | CCRF-CEM leukemia 54% | MOLT-4 leukemia 40% | RPMI-8226 leukemia 39.9% | OVCAR-8 ovarian 66.2% | OVCAR-5 ovarian 87.6% | SK-OV-3 ovarian 72.1% | IGROV1 ovarian 60% | OVCAR-3 ovarian 54.8% | HS 578T breast 74.7% | NCI/ADR-RES ovarian 44.9%
active: SR leukemia -4.99%

O=C1/C(=C/c2ccccc2)COc2ccc(O)cc21
inactive: SK-MEL-2 melanoma 104% | EKVX NSCLC 105% | SN12C renal 91.7% | UO-31 renal 76.4% | TK-10 renal 106% | ACHN renal 101% | CAKI-1 renal 93.5% | CCRF-CEM leukemia 21.5% | MOLT-4 leukemia 78.6% | SR leukemia 17.6% | OVCAR-8 ovarian 95.9% | OVCAR-5 ovarian 104% | OVCAR-4 ovarian 99.5% | SK-OV-3 ovarian 124% | IGROV1 ovarian 105% | OVCAR-3 ovarian 98.7% | HS 578T breast 107% | NCI/ADR-RES ovarian 104%
active: RPMI-8226 leukemia -16.5%

CNC(=O)c1cc(Oc2ccc3nc(NC(=O)Nc4ccc(F)cc4F)sc3c2)ccn1
inactive: SK-MEL-2 melanoma 74.7% | EKVX NSCLC 89.8% | SN12C renal 69.2% | UO-31 renal 91.4% | TK-10 renal 93.5% | ACHN renal 60.6% | CAKI-1 renal 88.4% | CCRF-CEM leukemia 89.7% | MOLT-4 leukemia 82.4% | SR leukemia 80.4% | RPMI-8226 leukemia 72.9% | OVCAR-8 ovarian 45.1% | OVCAR-5 ovarian 95.2% | OVCAR-4 ovarian 34.2% | SK-OV-3 ovarian 76.3% | IGROV1 ovarian 84.2% | OVCAR-3 ovarian 74.7% | HS 578T breast 44.5% | NCI/ADR-RES ovarian 45.5%

COc1ccc(C(=O)/C=C/c2ccc(Cl)cc2)cc1S(N)(=O)=O
inactive: SK-MEL-2 melanoma 80.3% | EKVX NSCLC 87.3% | SN12C renal 15.4% | UO-31 renal 33.1% | TK-10 renal 70% | ACHN renal 58.4% | CAKI-1 renal 74.9% | OVCAR-8 ovarian 11.5% | OVCAR-5 ovarian 78.8% | OVCAR-4 ovarian 102% | IGROV1 ovarian 16.6% | OVCAR-3 ovarian 61.9% | HS 578T breast 91.5% | NCI/ADR-RES ovarian 74.9%
active: CCRF-CEM leukemia -18.3% | MOLT-4 leukemia -5.39% | SR leukemia -10.3% | RPMI-8226 leukemia -31.7%

O=C(Nc1ccccc1C(F)(F)F)C1=NCCCCN1
inactive: SK-MEL-2 melanoma 104% | EKVX NSCLC 93.1% | SN12C renal 98% | UO-31 renal 86.2% | TK-10 renal 98.8% | ACHN renal 103% | CAKI-1 renal 96.6% | A498 renal 97.1% | CCRF-CEM leukemia 102% | RPMI-8226 leukemia 99.6% | OVCAR-8 ovarian 99.9% | OVCAR-5 ovarian 94.7% | OVCAR-4 ovarian 99% | SK-OV-3 ovarian 108% | IGROV1 ovarian 101% | OVCAR-3 ovarian 101% | HS 578T breast 99.8% | NCI/ADR-RES ovarian 103%

c1ccc2[nH]c(-c3ccc(-c4nccc5c4[nH]c4ccccc45)cc3)nc2c1
inactive: SK-MEL-2 melanoma 47.3% | EKVX NSCLC 81.2% | SN12C renal 60.9% | UO-31 renal 89.2% | TK-10 renal 73.5% | ACHN renal 71.7% | CAKI-1 renal 81.9% | CCRF-CEM leukemia 11.1% | MOLT-4 leukemia 77.1% | RPMI-8226 leukemia 61.1% | OVCAR-8 ovarian 16.5% | OVCAR-5 ovarian 129% | OVCAR-4 ovarian 23% | SK-OV-3 ovarian 104% | IGROV1 ovarian 94.5% | HS 578T breast 73.7% | NCI/ADR-RES ovarian 62.6%
active: OVCAR-3 ovarian -24.2%

CCCc1cc(CCC)n2nc(N)nc2n1
inactive: SK-MEL-2 melanoma 128% | EKVX NSCLC 115% | SN12C renal 101% | UO-31 renal 129% | TK-10 renal 114% | ACHN renal 101% | CAKI-1 renal 95.3% | CCRF-CEM leukemia 93.1% | MOLT-4 leukemia 94.8% | SR leukemia 109% | RPMI-8226 leukemia 104% | OVCAR-8 ovarian 106% | OVCAR-5 ovarian 98.8% | OVCAR-4 ovarian 116% | SK-OV-3 ovarian 105% | IGROV1 ovarian 126% | OVCAR-3 ovarian 121% | HS 578T breast 103% | NCI/ADR-RES ovarian 109%

O=C1CCc2c(sc3[nH]c(=S)n(-c4cc(C(F)(F)F)cc(C(F)(F)F)c4)c(=O)c23)C1
active: SK-MEL-2 melanoma -31.3% | EKVX NSCLC -8.72% | SN12C renal 8.54% | UO-31 renal -57.5% | TK-10 renal 2.81% | ACHN renal 3.08% | CAKI-1 renal 0.877% | A498 renal -18.2% | CCRF-CEM leukemia 1.71% | RPMI-8226 leukemia -23.7% | OVCAR-8 ovarian 1.35% | OVCAR-5 ovarian -24.4% | OVCAR-4 ovarian 4.84% | SK-OV-3 ovarian -18.7% | IGROV1 ovarian -10.5% | OVCAR-3 ovarian -13.3% | HS 578T breast -6.29% | NCI/ADR-RES ovarian -13.4%
